From PubChem BioAssay (NCI)
This is part of a sample that, as a whole, favours compounds with a hit. Of some 79,000 tested, about 15% had one in any assay. Rule as the data show it: active = growth inhibition above about 70%; inactive = the rest.

Assays:
[1] = NCI Yeast Anticancer Drug Screen. Data for the rad52 strain (AID 147);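 also: 0% = growth of vehicle-treated control cultures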; details: S. cerevisiae rad52 mutant growth inhibition, hits give high values
Summary of the method: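 Genetically altered yeast (DNA damage repair defect) treated with compound; inhibition calculated relative to vehicle.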

[2] = NCI Yeast Anticancer Drug Screen. Data for the wt1 strain (AID 149);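 also: 0% = growth of vehicle-treated wt1 cultures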; details: S. cerevisiae wt1 strain (SPY 50644) growth inhibition, hits give high values
Summary of the method: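 Each compound is tested on wt1 yeast and the loss of growth versus vehicle gives the inhibition value.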

[3] = NCI Yeast Anticancer Drug Screen. Data for the rad50EPP+ strain (AID 151);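 also: 0% = growth of vehicle-treated control cultures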; details: S. cerevisiae rad50 mutant strain, hits give high values
Summary of the method: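 Strain rad50EPP+; compound exposure; % growth inhibition vs vehicle.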

[4] = NCI Yeast Anticancer Drug Screen. Data for the mgt1 strain (AID 153); details: S. cerevisiae mgt1 mutant growth inhibition, hits give high values
Summary of the method: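 Read-out: yeast growth inhibition vs vehicle control. Strain mgt1, drawn from a panel altered in DNA damage repair or cell cycle control.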

[5] = NCI Yeast Anticancer Drug Screen. Data for the rad50 strain (AID 155);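 also: 0% = growth of vehicle-only cultures of the same strain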; details: S. cerevisiae rad50 strain growth inhibition, hits give high values
Summary of the method: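 Vehicle-treated cultures provide the reference for the growth inhibition reported for compound-exposed, repair-deficient yeast.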

[6] = NCI Yeast Anticancer Drug Screen. Data for the mec2-1 strain (AID 157); details: S. cerevisiae mec2-1 strain, hits give high values
Summary of the method: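 Cells of the genetically defined mec2-1 yeast strain are incubated with test compound. Inhibition of growth is calculated against vehicle-treated controls.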

[7] = NCI Yeast Anticancer Drug Screen. Data for the rad14 strain (AID 159);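 also: 0% = growth of vehicle-treated control cultures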; details: S. cerevisiae rad14 strain growth inhibition, hits give high values
Summary of the method: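 Inhibition of growth is reported for a repair-deficient yeast mutant following compound treatment, calculated relative to cultures that received vehicle.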

[8] = NCI Yeast Anticancer Drug Screen. Data for the sgs1 mgt1 strain (AID 161);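 also: 0% = growth of cultures given vehicle only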; details: S. cerevisiae sgs1 mgt1 strain, hits give high values
Summary of the method: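 Test agents were incubated with a DNA-repair-mutant yeast strain. Growth was then read and compared against vehicle-treated controls.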

[9] = NCI Yeast Anticancer Drug Screen. Data for the CLN2oe strain (AID 163);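 also: 0% = growth of vehicle-only control cultures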; details: S. cerevisiae CLN2oe strain, hits give high values
Summary of the method: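 Strain altered in cell-cycle control, incubated with compound; growth compared to solvent-treated controls.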

[10] = NCI Yeast Anticancer Drug Screen. Data for the cln2 rad14 strain (AID 165);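 also: 0% = growth equal to vehicle treated cultures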; details: S. cerevisiae cln2 rad14 strain, hits give high values
Summary of the method: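 The screen exposed genetically defined yeast (cln2 rad14) to test compounds and scored growth inhibition relative to vehicle-treated controls.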

[11] = NCI Yeast Anticancer Drug Screen. Data for the bub3 strain (AID 167); details: S. cerevisiae bub3 mutant strain, hits give high values
Summary of the method: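 Mutant yeast screening strain plus compound; vehicle-treated cultures serve as the 0% inhibition reference.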

[12] = NCI Yeast Anticancer Drug Screen. Data for the wt2 strain (AID 169); details: S. cerevisiae wt2 strain growth inhibition, hits give high values
Summary of the method: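 Steps: yeast strain treated with compound; growth recorded; inhibition calculated relative to cultures given vehicle alone.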

[13] = NCI Yeast Anticancer Drug Screen. Data for the mlh1 strain (AID 171);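 also: 0% = growth of vehicle-treated control cultures of the same strain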; details: S. cerevisiae mlh1 strain growth inhibition, hits give high values
Summary of the method: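 Yeast screen: mutant strain plus compound, growth scored against vehicle control wells.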

[14] = NCI Yeast Anticancer Drug Screen. Data for the sgs1 strain (AID 173);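 also: 0% = growth of vehicle-only control cultures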; details: S. cerevisiae sgs1 mutant, hits give high values
Summary of the method: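 Inhibition of yeast growth served as the measure. The mutant strain was treated with each compound, and growth was normalised to cultures receiving vehicle alone.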

[15] = NCI Yeast Anticancer Drug Screen. Data for the mlh1 rad18 strain (AID 175); details: S. cerevisiae mlh1 rad18 strain growth inhibition, hits give high values
Summary of the method: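 Compound-treated yeast growth, normalised to vehicle controls. Strain bears defined DNA repair mutations.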

[16] = NCI Yeast Anticancer Drug Screen. Data for the rad18 strain (AID 177); details: S. cerevisiae rad18 mutant growth inhibition, hits give high values
Summary of the method: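 Inhibition values reflect reduced yeast growth compared with vehicle-treated controls, using a strain engineered with a DNA damage repair defect.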

[17] = at 5.0 µM (retest, dose inferred, filed as 0.5)
[18] = at 50.0 µM (retest, dose inferred, filed as 5.0)

Measured: growth inhibition

S=C1NC2(CCCCC2)NC12CCCCC2
inactive: [1]; at 1.2 µM -1% | [1]; at 3.7 µM -5% | [1]; at 11.0 µM -3% | [1]; at 33.0 µM 2% | [1]; at 100.0 µM -1% | [2]; at 1.2 µM -2% | [2]; at 3.7 µM -3% | [2]; at 11.0 µM 3% | [2]; at 33.0 µM 8% | [2]; at 100.0 µM 13% | [3]; at 1.2 µM -2% | [3]; at 3.7 µM 0% | [3]; at 11.0 µM 2% | [3]; at 33.0 µM 8% | [3]; at 100.0 µM 7% | [4]; at 1.2 µM -2% | [4]; at 3.7 µM -8% | [4]; at 11.0 µM 5% | [4]; at 33.0 µM 17% | [4]; at 100.0 µM 10% | [5]; at 1.2 µM 0% | [5]; at 3.7 µM 9% | [5]; [17] 11% | [5]; at 11.0 µM 19% | [5]; at 33.0 µM 19% | [5]; [18] 33% | [5]; at 50.0 µM 44.9% | [5]; at 100.0 µM 11% | [6]; at 1.2 µM -12% | [6]; at 3.7 µM -19% | [6]; [17] 3% | [6]; at 11.0 µM -18% | [6]; at 33.0 µM -1% | [6]; [18] 23% | [6]; at 50.0 µM 4.85% | [6]; at 100.0 µM 2% | [7]; at 1.2 µM -2% | [7]; at 3.7 µM -7% | [7]; at 11.0 µM -1% | [7]; at 33.0 µM 0% | [7]; at 100.0 µM 3% | [8]; [17] 30% | [8]; [18] 69% | [8]; at 50.0 µM 13.8% | [9]; at 1.2 µM -7% | [9]; at 3.7 µM -3% | [9]; at 11.0 µM -2% | [9]; at 33.0 µM 6% | [9]; at 100.0 µM 9% | [10]; [17] -30% | [10]; [18] 2% | [10]; at 50.0 µM -2% | [11]; at 1.2 µM -18% | [11]; at 3.7 µM -14% | [11]; [17] 16% | [11]; at 11.0 µM 3% | [11]; at 33.0 µM 2% | [11]; [18] 20% | [11]; at 50.0 µM 14.5% | [11]; at 100.0 µM 6% | [12]; at 1.2 µM -2% | [12]; at 3.7 µM -2% | [12]; at 11.0 µM 3% | [12]; at 33.0 µM 14% | [12]; at 100.0 µM 16% | [13]; at 1.2 µM -6% | [13]; at 3.7 µM -5% | [13]; at 11.0 µM 0% | [13]; at 33.0 µM 1% | [13]; at 100.0 µM -2% | [14]; at 1.2 µM -1% | [14]; at 3.7 µM -3% | [14]; at 11.0 µM 2% | [14]; at 33.0 µM 8% | [14]; at 100.0 µM 12% | [15]; [17] -9% | [15]; [18] 49% | [15]; at 50.0 µM 27.3% | [16]; at 1.2 µM -3% | [16]; at 3.7 µM -1% | [16]; at 11.0 µM 15% | [16]; at 33.0 µM 24% | [16]; at 100.0 µM 7%
